Key:
Conditions in all cases: concentration: 1 μM, replicates: in singlicate; n = 1
[1] = test system: NEK11
[2] = test system: NEK1
[3] = test system: NEK2
[4] = test system: NEK3
[5] = test system: NEK4
[6] = test system: NEK5
[7] = test system: NEK6
[8] = test system: NEK7
[9] = test system: NEK9
[10] = test system: T1, NIK
T1 construct: gene MAP3K14
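Further: KINOMEscan kinase panel screen.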

Row | SMILES | %Inh [1] [%] | %Inh [2] [%] | %Inh [3] [%] | %Inh [4] [%] | %Inh [5] [%] | %Inh [6] [%] | %Inh [7] [%] | %Inh [8] [%] | %Inh [9] [%] | %Inh [10] [%]
1 | CCn1c(-c2nonc2N)nc2c(C#CC(C)(C)O)nc(OC[C@H](N)c3ccccc3)cc21 [GSK943949] | 0 | 0 | 0 | 3 | 0 | 0 | 14 | 0 | 0 | 72
2 | Cc1occc1-c1ncc(OC[C@@H](N)Cc2c[nH]c3ccccc23)cc1-c1ccc2[nH]nc(C)c2c1.O=C(O)C(F)(F)F [GSK682037] | 0 | 24 | 0 | 0 | 0 | 24 | 0 | 0 | 8 | 78
3 | COc1cccc(C2=C(Nc3ccc(Cl)c(C(=O)O)c3)C(=O)NC2=O)c1 [SB-390769] | 27 | 0 | 0 | 7 | 38 | 3 | 0 | 0 | 0 | 21
4 | O=C(Nc1cccc(-c2nn3ccccc3c2-c2ccnc(Nc3cccc(F)c3)n2)c1)c1c(F)ccc(F)c1Cl [GSK357952] | 6 | 0 | 20 | 0 | 6 | 0 | 0 | 6 | 19 | 36
5 | COc1cccc(-c2ccc3c(NC(=O)C4CC4)n[nH]c3n2)c1 [SB-710903] | 36 | 0 | 0 | 18 | 0 | 6 | 0 | 0 | 0 | 0
6 | O=c1[nH]cc(-c2ccc(N3CCOCC3)cc2)c2sc(-c3cn[nH]c3)cc12 [GSK2276055] | 0 | 19 | 19 | 16 | 0 | 0 | 0 | 39 | 53 | 17
7 | C[C@@H](Oc1cc(-n2cnc3cc(-c4ccnc(NCCS(C)(=O)=O)c4)ccc32)sc1C(N)=O)c1ccccc1Cl [GSK907232] | 0 | 72 | 98.8 | 3 | 0 | 89 | 4 | 12 | 74 | 0
8 | CCc1ccc(-c2ccc3c(c2)-c2c(cnn2C)S(=O)(=O)N3C)cc1 | 0 | 0 | 5 | 0 | 0 | 0 | 0 | 0 | 0 | 0
9 | Cn1cc(-c2ccc3c(c2)CCN3C(=O)Cc2cccc(F)c2)c2c(N)ncnc21 [GSK2603358] | 8 | 31 | 73 | 11 | 22 | 28 | 0 | 0 | 0 | 23
10 | CC(=O)Nc1nc2cnc(Nc3cc(NC(=O)c4cccc(C5(C#N)CC5)c4Cl)ccc3C)nc2s1 | 0 | 0 | 0 | 18 | 10 | 0 | 4 | 7 | 14 | 0
11 | O=C(Nc1ccccc1F)NC1CCN(c2ccnc(Nc3ccc(F)cc3)n2)CC1 [GSK1379800] | 7 | 0 | 0 | 13 | 0 | 33 | 0 | 0 | 0 | 9
12 | Nc1ncnc2c1nc(-c1ccccc1)n2-c1ccccc1 [SKF-97293] | 30 | 23 | 0 | 2 | 26 | 0 | 15 | 6 | 0 | 34
13 | Clc1ccc(-c2nn3ncccc3c2-c2ccnc(Nc3ccc4c(c3)OCCO4)n2)cc1 [GW829116] | 0 | 0 | 0 | 12 | 0 | 0 | 0 | 0 | 0 | 10
14 | COc1ccc(Nc2nccc(NCCNC(=O)c3cc4ccccc4s3)n2)cc1 [GSK1379896] | 3 | 0 | 22 | 0 | 14 | 13 | 0 | 0 | 21 | 7
15 | COc1cc(Nc2nccc(-c3c(-c4cccc(NC(=O)c5c(F)cccc5F)c4)nn4ccccc34)n2)cc(OC)c1OC [GSK323521] | 0 | 8 | 78 | 0 | 34 | 22 | 25 | 33 | 48 | 19
16 | CSc1cccc2c(-c3ccncn3)c(-c3ccc(F)cc3)nn12 [GW514786] | 0 | 0 | 0 | 0 | 15 | 7 | 0 | 0 | 1 | 14
17 | CN(c1ccc(NC(=O)Nc2cc(C(F)(F)F)ccc2F)cc1)c1ccnc(Nc2ccc(S(N)(=O)=O)cc2)n1 [GW809893] | 0 | 100 | 0 | 15 | 26 | 31 | 20 | 0 | 37 | 38
18 | COc1ccc(Nc2nccc(N3CCC(NC(=O)Nc4cccc(OC)c4)C3)n2)cc1 (stereo not shown) [GSK1379742] | 0 | 0 | 17 | 0 | 0 | 3 | 0 | 0 | 2 | 7
19 | COc1cccc(C(=O)Nc2cccc(Oc3ccc4nc(NC(=O)C5CC5)cn4n3)c2)c1 | 0 | 16 | 8 | 19 | 0 | 23 | 5 | 0 | 0 | 0
20 | Cc1ccc(S(=O)(=O)Nc2ccc(Nc3nccc(Nc4cccc5[nH]ncc45)n3)cc2)cc1 [GSK581271] | 27 | 0 | 4 | 0 | 20 | 5 | 0 | 0 | 11 | 0
21 | CCCCc1nn2ncccc2c1-c1ccnc(Nc2ccc(N3CCN(C)CC3)cc2)n1 [GW684941] | 62 | 0 | 53 | 9 | 14 | 0 | 0 | 0 | 0 | 11
22 | COC(=O)Nc1nc2ccc(Oc3ccc(NC(=O)Nc4cc(C(F)(F)F)ccc4F)cc3)cc2n1C.Cl [GW692089] | 25 | 0 | 0 | 0 | 0 | 0 | 0 | 0 | 0 | 27

Reference: paper PMC5540273 (PLoS ONE, 2017)
